About 79,000 compounds went through this panel and 15% of them were active in at least one assay; those are over-represented in the sample as a whole. Values without a mark were called inactive. The source made the active and inactive calls. Rule as the data show it: active = growth inhibition above about 70%; inactive = the rest.
What was measured:
[1] = NCI Yeast Anticancer Drug Screen. Data for the rad50 strain (AID 155);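 also: 0% = growth of vehicle-only cultures of the same strain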; settings: S. cerevisiae rad50 strain growth inhibition, hits give high values
Method in brief: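 Growth of the mutant yeast was measured after compound exposure and referenced to vehicle-treated cultures.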

[2] = NCI Yeast Anticancer Drug Screen. Data for the mec2-1 strain (AID 157); settings: S. cerevisiae mec2-1 strain, hits give high values
Method in brief: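 Mutant yeast (mec2-1) grown with compound; growth inhibition relative to vehicle control reported.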

[3] = NCI Yeast Anticancer Drug Screen. Data for the sgs1 mgt1 strain (AID 161);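 also: 0% = growth of cultures given vehicle only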; settings: S. cerevisiae sgs1 mgt1 strain, hits give high values
Method in brief: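 Percent growth inhibition was derived by comparing compound-exposed mutant yeast with vehicle-exposed cultures. The strain carries alterations in DNA damage repair.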

[4] = NCI Yeast Anticancer Drug Screen. Data for the cln2 rad14 strain (AID 165);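 also: 0% = growth equal to vehicle treated cultures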; settings: S. cerevisiae cln2 rad14 strain, hits give high values
Method in brief: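 Readout is yeast growth inhibition versus vehicle-treated controls, using a strain with cln2 and rad14 alterations exposed to compound.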

[5] = NCI Yeast Anticancer Drug Screen. Data for the bub3 strain (AID 167); settings: S. cerevisiae bub3 mutant strain, hits give high values
Method in brief: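 Whole-cell yeast assay. The mutant strain was incubated with compounds, and growth inhibition was determined by comparison with vehicle-treated cells.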

[6] = NCI Yeast Anticancer Drug Screen. Data for the mlh1 rad18 strain (AID 175); settings: S. cerevisiae mlh1 rad18 strain growth inhibition, hits give high values
Method in brief: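 Genetically defined yeast (DNA repair-deficient) exposed to compounds; growth inhibition determined relative to vehicle.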

[7] = at 5.0 µM (retest, dose inferred, filed as 0.5)
[8] = at 50.0 µM (retest, dose inferred, filed as 5.0)

| SMILES | growth inhibition [1, 7] | growth inhibition [1, 8] | growth inhibition ([1]; at 50.0 µM) | growth inhibition [2, 7] | growth inhibition [2, 8] | growth inhibition ([2]; at 50.0 µM) | growth inhibition [3, 7] | growth inhibition [3, 8] | growth inhibition ([3]; at 50.0 µM) | growth inhibition [4, 7] | growth inhibition [4, 8] | growth inhibition ([4]; at 50.0 µM) | growth inhibition [5, 7] | growth inhibition [5, 8] | growth inhibition ([5]; at 50.0 µM) | growth inhibition [6, 7] | growth inhibition [6, 8] | growth inhibition ([6]; at 50.0 µM) |
| --- | --- | --- | --- | --- | --- | --- | --- | --- | --- | --- | --- | --- | --- | --- | --- | --- | --- | --- |
| Cl[C](Cl)(Cl)[Hg][C](Cl)(Cl)Cl | 80% (active) | 96% (active) | 89.8% (active) | 90% (active) | 94% (active) | 92.7% (active) | 100% (active) | 100% (active) | 92.8% (active) | 99% (active) | 99% (active) | 91.5% (active) | 100% (active) | 97% (active) | 91.3% (active) | 78% (active) | 95% (active) | 90.2% (active) |
| CC(=O)c1cc(CN(CCCl)CCCl)c(O)c(CN(CCCl)CCCl)c1O | 5% | 12% | 90.5% (active) | -13% | 14% | 77.7% (active) | 10% | 34% | 96.2% (active) | 4% | 6% | 63.1% | 3% | 6% | 78.6% (active) | -4% | 45% | 89.5% (active) |
| [C-]#[O+].[C-]#[O+].[CH3][Sn]([CH3])[c]1ccccc1.[Fe+5].[c-]1[c-][c-][cH-][c-]1 | 7% | 82% (active) | 95.3% (active) | 4% | 87% (active) | 98% (active) | 9% | 88% (active) | 94.7% (active) | -8% | 85% (active) | 95.3% (active) | -7% | 90% (active) | 98% (active) | 7% | 90% (active) | 94% (active) |
| O=[N+]([O-])c1ccc(NP(=S)(Nc2ccc([N+](=O)[O-])cc2)c2ccccc2)cc1 | 28% | 91% (active) | 93% (active) | 38% | 94% (active) | 95.6% (active) | 6% | 89% (active) | 91.5% (active) | 56% | 88% (active) | 90.8% (active) | 64% | 90% (active) | 95% (active) | 68% | 77% (active) | 94.3% (active) |
| COS(=O)(=O)c1ccccc1 | 8% | -2% | -2.5% | 0% | -2% | -2.4% | -4% | 4% | 11.6% | 7% | -4% | -16.8% | 1% | 39% | -4.55% | 8% | -1% | 10.3% |
| O=[N+]([O-])c1cc(-c2ccccc2)ccc1O | -3% | 10% | 98% (active) | 5% | 12% | 98.7% (active) | -1% | 7% | 97.4% (active) | -3% | 2% | 98% (active) | 0% | -2% | 96.2% (active) | -1% | 7% | 98.8% (active) |
| CC(=O)Nc1ccc([As](O[As](c2ccc(NC(C)=O)cc2)c2ccc([N+](=O)[O-])cc2)c2ccc([N+](=O)[O-])cc2)cc1 (centres undefined) | 99% (active) | 100% (active) | 98.7% (active) | 99% (active) | 100% (active) | 99.7% (active) | 100% (active) | 99% (active) | 99.5% (active) | 99% (active) | 99% (active) | 99.3% (active) | 99% (active) | 99% (active) | 99.4% (active) | 99% (active) | 99% (active) | 99% (active) |
| CN(C)C(=O)OC1C(=O)N(C)c2ccc(Cl)cc2C2(c3ccccc3)N1C2(Cl)Cl (centres undefined) | -18% | 62% | -23.3% | 5% | 69% | -14.8% | -12% | 77% (active) | -22.2% | -11% | 64% | -2.85% | 3% | 74% (active) | -33.4% | -4% | 70% (active) | 13.8% |
| O=[N+]([O-])/C=C/c1ccc(Cl)cc1[N+](=O)[O-] | 97% (active) | 98% (active) | 99.2% (active) | 98% (active) | 99% (active) | 99.6% (active) | 99% (active) | 99% (active) | 99.5% (active) | 98% (active) | 97% (active) | 99.3% (active) | 99% (active) | 99% (active) | 99.4% (active) | 96% (active) | 99% (active) | 99.2% (active) |
| CCCCCc1cc(/C=C2/N=C(c3ccc[nH]3)C=C2OC)[nH]c1C | 47% | 77% (active) | 83.9% (active) | 49% | 81% (active) | 85.5% (active) | 75% (active) | 86% (active) | 86.8% (active) | 46% | 81% (active) | 84.3% (active) | 80% (active) | 79% (active) | 83.8% (active) | 71% (active) | 77% (active) | 84% (active) |
| NC(=O)c1ccc(C(=O)Nc2ccc([As](=O)(O)O)cc2)cc1 | 30% | 21% | -3.85% | 6% | 3% | -26.7% | 22% | 3% | -43.2% | 2% | -14% | 49.4% | -7% | 1% | -13.1% | 11% | 9% | -15.9% |
| O=NNc1c[nH]c(=O)[nH]c1=O | 1% | 69% | 72.6% (active) | 0% | 14% | 5.85% | -1% | 29% | 17.1% | -5% | 12% | 4.3% | -1% | -12% | 0.3% | 3% | 39% | 21.1% |
| CC(=O)[C-](Cl)C(C)=O.CC(=O)[C-](Cl)C(C)=O.CC(=O)[C-](Cl)C(C)=O.[Ru+3] | 16% | 98% (active) | 34.6% | 15% | 99% (active) | 84.8% (active) | 16% | 99% (active) | 53.8% | 8% | 99% (active) | -1.7% | -1% | 99% (active) | -17.4% | 6% | 99% (active) | 76.8% (active) |
| CC(=O)OC1=CC2=CC[C@H]3[C@@H]4CCC(=O)[C@@]4(C)CC(=O)[C@]3(S)[C@@]2(C)CC1 | 14% | 18% | 77.5% (active) | 3% | 8% | 25.5% | 8% | -20% | -4.4% | -16% | -70% | -15.7% | -8% | -3% | 60.6% | -13% | 11% | 54.1% |
| CC1CC[N-]C(C)C1.CN(C)C=O.[Cl][Pt][Cl] (centres undefined) | 33% | 100% (active) | 80.7% (active) | 42% | 100% (active) | 92.2% (active) | 66% | 100% (active) | 89.8% (active) | 61% | 100% (active) | 49% | 73% (active) | 100% (active) | 89.4% (active) | 25% | 99% (active) | 89.8% (active) |
| Sc1ccccc1.[Ag] | 27% | 97% (active) | 98.5% (active) | 58% | 99% (active) | 98.8% (active) | 49% | 98% (active) | 99% (active) | 20% | 97% (active) | 98.1% (active) | 56% | 97% (active) | 97.9% (active) | 49% | 97% (active) | 98.3% (active) |
| O=C1C(=O)C(Br)(Br)C(Br)=C1Br | -2% | 4% | 88.5% (active) | 1% | 21% | 88.2% (active) | -4% | 5% | 95% (active) | -1% | -2% | 90.5% (active) | -4% | -1% | 93.5% (active) | -4% | -4% | 96.8% (active) |
| CCOC(=O)[C]1([Pb]([CH3])([CH3])[CH3])N=NC(C(=O)OC)=C1C(=O)OC (centres undefined) | 6% | 32% | 68.8% | -1% | -14% | -2.15% | 2% | 22% | 29.8% | 4% | 5% | 14.2% | -2% | 32% | 15.9% | 1% | -2% | 30.7% |

Reference: PubChem BioAssay (NCI)
